Measured values taken from PubChem BioAssay (EPA / NIEHS).
Records with an inconclusive call do not appear. The source made the active and inactive calls. The calls were made as follows, unless noted: active = hit-call score of the fitted dose curve at least 0.9, where 1 is the maximum; inactive = score below 0.9.

Key:
[1] = ATG_CRE_CIS: Attagene CIS-FACTORIAL HepG2 Assay for human cAMP Responsive Element (CRE) binding protein 3 (AID 2282926); conditions: HepG2 CRE cis-reporter, Attagene multiplexed mRNA; actives raise or lower the signal
In short: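 Transfected HepG2 were treated for 24 hours, then RNA was extracted and reporter cDNA amplified with sequence-specific primers. Labelled fragments were separated by capillary electrophoresis, and the CRE signal was fitted bidirectionally with DMSO as baseline.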

[2] = ATG_M_19_CIS: Attagene CIS-FACTORIAL HepG2 Assay for M19 Transcription Factor (Internal Marker) (AID 2282939); conditions: HepG2 Attagene CIS-FACTORIAL M19 internal marker reporter; actives raise or lower the signal
In short: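 Signals come from fluorescence of labelled reporter-specific PCR fragments resolved by capillary electrophoresis, following 24 h treatment of HepG2 cells transfected with cis-promoter reporter units; activity was fitted in both directions relative to DMSO.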

[3] = molecular target: Hypoxia-inducible factor 1-alpha (Homo sapiens) (UniProt Q16665); assay: ATG_HIF1a_CIS: Attagene CIS-FACTORIAL HepG2 Assay for human Hypoxia Inducible Factor 1 (HIF1A) (AID 2282951); conditions: HepG2 Attagene cis-factorial HIF1a reporter transcription; actives raise or lower the signal
In short: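 RT-PCR/capillary electrophoresis fluorescence readout of reporter transcripts from endogenous-TF-driven cis elements in transfected HepG2 cells, 24 h exposure; activity fitted in both directions against DMSO controls.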

[4] = molecular target: Heat shock factor protein 1 (Homo sapiens) (UniProt Q00613); assay: ATG_HSE_CIS: Attagene CIS-FACTORIAL HepG2 Assay for human Heat Shock Transcription Factor 1 (HSE) (AID 2282953); conditions: HepG2 HSE cis-reporter, Attagene RNA transcription; actives raise or lower the signal
In short: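 Endogenous transcription factor activity captured via cis-promoter reporter units transfected into HepG2; treatment lasted 24 h. Fluorescence intensity of reporter fragments analysed with bidirectional curve fitting, DMSO baseline.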

[5] = molecular target: Paired box protein Pax-6 (Homo sapiens) (UniProt P26367); assay: ATG_Pax6_CIS: Attagene CIS-FACTORIAL HepG2 Assay for human Paired Box 6 (PAX6) (AID 2282956); conditions: HepG2 CIS-FACTORIAL PAX6 reporter transcription, RNA readout; actives raise or lower the signal
In short: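 HepG2 cells transiently transfected with multiplexed cis-promoter reporter units (endogenous TF activity) were dosed for 24 h. Reporter mRNA was quantified by RT-PCR, 6-FAM labeling, HpaI digestion and capillary electrophoresis; bidirectional fitting versus DMSO baseline.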

[6] = ATG_RORE_CIS: Attagene CIS-FACTORIAL HepG2 Assay for human RAR-related Orphan Receptor Element (RORE) (AID 2282959); conditions: HepG2 Attagene cis-factorial RORE reporter, mRNA; actives raise or lower the signal
In short: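 Readout: fluorescent reporter mRNA by RT-PCR plus capillary electrophoresis, 24 h after dosing transfected HepG2 cells. Endogenous transcription factor activity on a cis promoter element is measured. Gain or loss of signal fitted against DMSO.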

[7] = ATG_TA_CIS: Attagene CIS-FACTORIAL HepG2 Assay for human TA Basal Promoter (AID 2282964); conditions: HepG2 Attagene CIS-factorial TA basal promoter reporter; actives raise or lower the signal
In short: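 Fluorescence from labelled RT-PCR reporter fragments, separated by capillary electrophoresis, gives the signal. Cells: HepG2 transiently carrying multiple reporter units, 24 h chemical dosing. Gain or loss relative to DMSO.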

[8] = ATG_TAL_CIS: Attagene CIS-FACTORIAL HepG2 Assay for human TAL Basal Promoter (AID 2282966); conditions: HepG2 Attagene cis-factorial TAL promoter reporter; actives raise or lower the signal;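 also: background control endpoint measuring basal TAL promoter reporter mRNA not a specific factor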
In short: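 Steps: transfect HepG2 with multiple reporter transcription units; dose 24 h; isolate RNA, reverse-transcribe, PCR-amplify, label with 6-FAM, digest with HpaI; resolve by capillary electrophoresis. Bidirectional fitting against DMSO baseline.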

[9] = ATG_TGFb_CIS: Attagene CIS-FACTORIAL HepG2 Assay for human Transforming Growth Factor (TGF) (AID 2282967); conditions: HepG2 Attagene CIS TGFb reporter, mRNA transcription; actives raise or lower the signal
In short: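 Bidirectional fitting relative to DMSO gave the endpoint. Underlying data: reporter mRNA from HepG2 cells carrying transiently transfected cis-regulated reporter constructs, harvested 24 h after dosing and analyzed by RT-PCR and capillary electrophoresis.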

[10] = ATG_VDRE_CIS: Attagene CIS-FACTORIAL HepG2 Assay for human Vitamin D Receptor Element (VDRE) (AID 2282968); conditions: HepG2 VDRE cis-reporter transcription, actives raise or lower the signal
In short: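 Reporter mRNA induction, quantified by capillary electrophoresis of fluorescently labelled RT-PCR products, was read 24 h after dosing HepG2 cells carrying transiently transfected cis-regulated reporter units; gain or loss relative to DMSO.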

[11] = ATG_M_32_TRANS: Attagene TRANS-FACTORIAL HepG2 Assay for M32 Transcription Factor (Internal Marker) (AID 2282984; active = hit-call score of the fitted dose curve at least 0.9, where 1 is the maximum;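 also: transcript level of a background control reporter unit measured by RT-PCR and capillary electrophoresis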); conditions: HepG2 Attagene TRANS M32 internal marker reporter
In short: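 Measures reporter mRNA induction in human HepG2 liver cells after 24 h chemical treatment. Transcripts from transiently transfected GAL4-UAS reporter units are amplified, fluorescently labelled and sized by capillary electrophoresis; gain of signal relative to DMSO.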

[12] = molecular target: Transcriptional activator Myb (Homo sapiens) (UniProt P10242); assay: ATG_Myb_CIS: Attagene CIS-FACTORIAL HepG2 Assay for human Myeloblastosis (Myb) Proto-Oncogene Transcription Factor (AID 2282986); conditions: HepG2 Attagene CIS-FACTORIAL Myb reporter transcription; actives raise or lower the signal
In short: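 HepG2, transient MRTU transfection (cis-element promoters, endogenous TF activity), 24 h compound exposure. Readout: reporter mRNA via RT-PCR, 6-FAM labeling, HpaI digest, capillary electrophoresis. Gain/loss fit vs DMSO.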

[13] = molecular target: Nuclear respiratory factor 1 (Homo sapiens) (UniProt Q16656); assay: ATG_NRF1_CIS: Attagene CIS-FACTORIAL HepG2 Assay for human Nuclear Respiratory Factor 1 (NRF1) Orphan Gene (AID 2282987); conditions: HepG2 NRF1 cis-element reporter, Attagene multiplex; actives raise or lower the signal
In short: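 Endogenous NRF1-driven reporter transcription measured in transiently transfected human HepG2 liver cells. Readout: reporter mRNA by RT-PCR and capillary electrophoresis with fluorescence detection, 24 h post-dosing. Gain or loss of signal fitted relative to DMSO baseline.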

[14] = ATG_NFI_CIS: Attagene CIS-FACTORIAL HepG2 Assay for human Nuclear Factor I (NFI) (AID 2282989); conditions: HepG2 cis-regulatory reporter, NFI response element transcription; actives raise or lower the signal
In short: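 Cells: human liver HepG2, transiently transfected with promoter-regulated reporter transcription units. Exposure 24 h. Detection: fluorescent RT-PCR products separated by capillary electrophoresis, normalised to DMSO negative control.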

[15] = ATG_NF_kB_CIS: Attagene CIS-FACTORIAL HepG2 Assay for human Nuclear Factor Kappa B (NF-kB) (AID 2282991); conditions: HepG2 Attagene cis-factorial NF-kB reporter mRNA; actives raise or lower the signal
In short: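 Read-out: reporter transcript levels quantified by RT-PCR plus capillary electrophoresis of 6-FAM-labelled, HpaI-cut fragments. Transfected HepG2 cells, 24 h compound exposure, endogenous NF-kB-driven cis element; gain or loss scored versus DMSO.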

[16] = ATG_NRF2_ARE_CIS: Attagene CIS-FACTORIAL HepG2 Assay for human Nuclear Factor Erythroid 2 Related Factor 2 (NFR2) response to Antioxidant Response Elements (ARE) (AID 2282992); conditions: HepG2 Attagene ARE/NRF2 reporter, transcription factor activity; actives raise or lower the signal
In short: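 HepG2 cells transiently transfected with multiplexed cis-regulated reporter transcription units measure endogenous transcription factor activity. Reporter mRNA at 24 h is quantified by RT-PCR, fluorescent labelling and capillary electrophoresis, with bidirectional fitting relative to DMSO.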

[17] = ATG_Oct_MLP_CIS: Attagene CIS-FACTORIAL HepG2 Assay for human Octamer-Binding Transcription Factor (Oct) (AID 2282993); conditions: HepG2 Attagene cis-factorial Oct reporter, mRNA; actives raise or lower the signal
In short: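 HepG2, transient MRTU transfection, cis promoter elements; 24 h dosing; RT-PCR/CE fluorescence read-out of reporter mRNA; fit both directions vs DMSO.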

[18] = molecular target: Cellular tumor antigen p53 (Homo sapiens) (UniProt P04637); assay: ATG_p53_CIS: Attagene CIS-FACTORIAL HepG2 Assay for human p53 Transcription Factor (AID 2282994); conditions: HepG2 p53 cis-element reporter, Attagene mRNA; actives raise or lower the signal
In short: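 HepG2 cells transiently transfected with multiplexed cis-regulated reporter transcription units read endogenous TF activity. After 24 h compound exposure, reporter mRNA was quantified by RT-PCR, fluorescent labelling, HpaI digestion and capillary electrophoresis; bidirectional fits versus DMSO baseline.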

[19] = molecular target: Peroxisome proliferator-activated receptor gamma (Homo sapiens) (UniProt P37231); assay: ATG_PPARg_TRANS: Attagene TRANS-FACTORIAL HepG2 Assay for human Peroxisome Proliferator-activated Receptor-gamma (PPARg) (AID 2283007; active = hit-call score of the fitted dose curve at least 0.9, where 1 is the maximum)
In short: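 Read-out: reporter mRNA induction, detected by fluorescence after RT-PCR and capillary electrophoresis. Transiently transfected human HepG2 liver cells carrying a chimeric NR-Gal4 construct were dosed for 24 h; activity was fitted upward relative to DMSO.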

[20] = molecular target: Transcription factor E2F1 (Homo sapiens) (UniProt Q01094); assay: ATG_E2F_CIS: Attagene CIS-FACTORIAL HepG2 Assay for human E2F Transcription Factor 1 (AID 2282935); conditions: HepG2 Attagene cis-reporter, E2F reporter RNA transcripts; actives raise or lower the signal
In short: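 Cis-element reporter mRNA induction in transiently transfected HepG2, 24 h exposure. Activity fitted in both directions relative to DMSO negative control.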

Measured: AC50

Transcriptional activator Myb (Homo sapiens), sequence (P10242 whole entry, looked up): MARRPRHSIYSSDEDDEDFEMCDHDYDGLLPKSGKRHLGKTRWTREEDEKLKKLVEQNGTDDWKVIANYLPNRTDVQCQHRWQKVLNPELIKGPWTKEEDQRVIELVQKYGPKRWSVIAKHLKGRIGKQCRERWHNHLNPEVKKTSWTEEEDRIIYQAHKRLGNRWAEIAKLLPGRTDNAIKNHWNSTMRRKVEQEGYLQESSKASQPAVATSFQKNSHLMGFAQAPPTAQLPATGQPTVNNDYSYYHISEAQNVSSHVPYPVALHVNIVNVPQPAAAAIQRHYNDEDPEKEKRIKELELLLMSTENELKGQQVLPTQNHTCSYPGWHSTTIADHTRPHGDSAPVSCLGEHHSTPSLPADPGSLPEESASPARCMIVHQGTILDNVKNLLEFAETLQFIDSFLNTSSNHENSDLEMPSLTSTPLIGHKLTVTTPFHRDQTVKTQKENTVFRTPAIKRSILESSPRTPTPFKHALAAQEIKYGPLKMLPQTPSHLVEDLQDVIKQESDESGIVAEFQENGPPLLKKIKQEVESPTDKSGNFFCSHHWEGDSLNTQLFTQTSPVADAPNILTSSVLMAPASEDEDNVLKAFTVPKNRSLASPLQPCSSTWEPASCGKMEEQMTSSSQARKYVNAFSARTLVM
Hypoxia-inducible factor 1-alpha (Homo sapiens), sequence (Q16665 whole entry, looked up): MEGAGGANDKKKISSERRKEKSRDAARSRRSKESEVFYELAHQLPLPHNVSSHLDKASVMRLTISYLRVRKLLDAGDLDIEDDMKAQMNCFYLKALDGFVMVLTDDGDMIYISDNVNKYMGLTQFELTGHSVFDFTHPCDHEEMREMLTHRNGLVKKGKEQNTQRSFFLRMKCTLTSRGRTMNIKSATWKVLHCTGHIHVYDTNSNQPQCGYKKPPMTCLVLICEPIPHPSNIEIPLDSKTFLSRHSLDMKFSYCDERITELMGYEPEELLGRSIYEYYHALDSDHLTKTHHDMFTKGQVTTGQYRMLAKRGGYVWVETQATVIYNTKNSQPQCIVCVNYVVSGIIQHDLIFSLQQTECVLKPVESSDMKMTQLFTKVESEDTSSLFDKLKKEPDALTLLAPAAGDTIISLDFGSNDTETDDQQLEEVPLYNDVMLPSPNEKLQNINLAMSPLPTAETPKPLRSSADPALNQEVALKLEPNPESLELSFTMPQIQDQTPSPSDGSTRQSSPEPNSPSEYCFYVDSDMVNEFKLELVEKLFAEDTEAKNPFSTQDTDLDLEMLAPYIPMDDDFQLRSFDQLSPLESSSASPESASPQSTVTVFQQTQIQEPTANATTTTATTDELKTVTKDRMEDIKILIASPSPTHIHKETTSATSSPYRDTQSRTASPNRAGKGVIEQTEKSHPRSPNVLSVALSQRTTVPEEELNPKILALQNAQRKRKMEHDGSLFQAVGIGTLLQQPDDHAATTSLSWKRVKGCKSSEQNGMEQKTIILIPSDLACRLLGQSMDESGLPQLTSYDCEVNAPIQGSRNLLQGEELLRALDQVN
Heat shock factor protein 1 (Homo sapiens), sequence (Q00613 whole entry, looked up, the tested form may be a part): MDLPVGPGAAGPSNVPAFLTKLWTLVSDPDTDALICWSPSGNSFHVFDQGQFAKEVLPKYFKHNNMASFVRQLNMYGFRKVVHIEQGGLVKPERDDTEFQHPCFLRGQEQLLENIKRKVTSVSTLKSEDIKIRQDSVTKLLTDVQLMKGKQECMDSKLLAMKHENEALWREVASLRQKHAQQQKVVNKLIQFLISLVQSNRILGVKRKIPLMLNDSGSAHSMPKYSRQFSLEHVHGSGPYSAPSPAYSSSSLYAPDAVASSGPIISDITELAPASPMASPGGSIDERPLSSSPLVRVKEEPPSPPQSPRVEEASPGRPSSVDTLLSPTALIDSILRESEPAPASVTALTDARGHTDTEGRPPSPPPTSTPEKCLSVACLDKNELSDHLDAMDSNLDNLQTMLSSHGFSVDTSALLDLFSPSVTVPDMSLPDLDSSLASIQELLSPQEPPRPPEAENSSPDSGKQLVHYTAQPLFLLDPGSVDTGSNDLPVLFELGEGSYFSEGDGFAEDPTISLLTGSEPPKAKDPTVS
Cellular tumor antigen p53 (Homo sapiens), sequence (P04637 whole entry, looked up): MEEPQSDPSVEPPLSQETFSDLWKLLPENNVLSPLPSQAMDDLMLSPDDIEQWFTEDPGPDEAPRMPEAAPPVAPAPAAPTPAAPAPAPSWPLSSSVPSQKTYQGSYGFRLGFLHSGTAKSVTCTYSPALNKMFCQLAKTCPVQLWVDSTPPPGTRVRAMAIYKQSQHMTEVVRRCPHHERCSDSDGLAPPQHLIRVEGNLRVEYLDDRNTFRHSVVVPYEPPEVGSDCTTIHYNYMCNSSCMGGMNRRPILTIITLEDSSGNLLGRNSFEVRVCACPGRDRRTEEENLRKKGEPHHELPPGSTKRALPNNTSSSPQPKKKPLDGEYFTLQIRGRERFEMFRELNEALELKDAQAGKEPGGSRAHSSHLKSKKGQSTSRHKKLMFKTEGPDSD
Nuclear respiratory factor 1 (Homo sapiens), sequence (Q16656 whole entry, looked up): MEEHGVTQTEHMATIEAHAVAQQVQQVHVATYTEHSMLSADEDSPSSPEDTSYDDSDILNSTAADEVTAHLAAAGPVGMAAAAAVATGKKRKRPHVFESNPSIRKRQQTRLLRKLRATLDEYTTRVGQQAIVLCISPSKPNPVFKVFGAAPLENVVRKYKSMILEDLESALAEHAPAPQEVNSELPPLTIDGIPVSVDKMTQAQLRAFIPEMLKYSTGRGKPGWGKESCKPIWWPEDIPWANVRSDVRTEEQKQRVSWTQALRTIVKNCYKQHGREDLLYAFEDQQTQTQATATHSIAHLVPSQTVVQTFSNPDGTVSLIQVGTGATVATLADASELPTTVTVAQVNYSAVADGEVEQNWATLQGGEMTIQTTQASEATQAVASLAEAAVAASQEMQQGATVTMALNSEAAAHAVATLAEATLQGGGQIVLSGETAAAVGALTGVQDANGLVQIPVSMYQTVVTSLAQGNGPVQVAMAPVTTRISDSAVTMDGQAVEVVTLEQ
Transcription factor E2F1 (Homo sapiens), sequence (Q01094 whole entry, looked up): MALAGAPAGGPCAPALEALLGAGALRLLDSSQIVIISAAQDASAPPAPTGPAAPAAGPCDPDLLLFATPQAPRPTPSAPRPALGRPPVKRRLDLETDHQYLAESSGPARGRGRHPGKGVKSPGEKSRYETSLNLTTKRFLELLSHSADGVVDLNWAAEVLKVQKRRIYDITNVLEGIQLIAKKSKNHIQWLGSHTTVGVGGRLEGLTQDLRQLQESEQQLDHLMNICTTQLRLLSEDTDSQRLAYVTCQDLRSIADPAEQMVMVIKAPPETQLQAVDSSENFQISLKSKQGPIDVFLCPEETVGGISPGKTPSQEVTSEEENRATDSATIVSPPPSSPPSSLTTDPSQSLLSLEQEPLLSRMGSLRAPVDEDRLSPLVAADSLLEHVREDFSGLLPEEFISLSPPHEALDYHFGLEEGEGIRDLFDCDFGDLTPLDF
Paired box protein Pax-6 (Homo sapiens), sequence (P26367 whole entry, looked up): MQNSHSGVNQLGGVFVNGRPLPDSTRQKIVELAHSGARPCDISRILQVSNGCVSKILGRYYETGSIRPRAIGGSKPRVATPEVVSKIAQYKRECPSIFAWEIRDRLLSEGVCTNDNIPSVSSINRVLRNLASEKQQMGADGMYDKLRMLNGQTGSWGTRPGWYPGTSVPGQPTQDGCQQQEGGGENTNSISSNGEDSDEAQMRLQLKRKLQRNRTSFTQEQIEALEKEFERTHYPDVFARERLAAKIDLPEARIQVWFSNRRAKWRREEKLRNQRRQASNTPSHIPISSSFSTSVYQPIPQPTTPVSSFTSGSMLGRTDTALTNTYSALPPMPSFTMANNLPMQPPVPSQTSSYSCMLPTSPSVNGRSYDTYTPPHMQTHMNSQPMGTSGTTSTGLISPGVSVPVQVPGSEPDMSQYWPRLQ
Peroxisome proliferator-activated receptor gamma (Homo sapiens), sequence (P37231 whole entry, looked up, the tested form may be a part): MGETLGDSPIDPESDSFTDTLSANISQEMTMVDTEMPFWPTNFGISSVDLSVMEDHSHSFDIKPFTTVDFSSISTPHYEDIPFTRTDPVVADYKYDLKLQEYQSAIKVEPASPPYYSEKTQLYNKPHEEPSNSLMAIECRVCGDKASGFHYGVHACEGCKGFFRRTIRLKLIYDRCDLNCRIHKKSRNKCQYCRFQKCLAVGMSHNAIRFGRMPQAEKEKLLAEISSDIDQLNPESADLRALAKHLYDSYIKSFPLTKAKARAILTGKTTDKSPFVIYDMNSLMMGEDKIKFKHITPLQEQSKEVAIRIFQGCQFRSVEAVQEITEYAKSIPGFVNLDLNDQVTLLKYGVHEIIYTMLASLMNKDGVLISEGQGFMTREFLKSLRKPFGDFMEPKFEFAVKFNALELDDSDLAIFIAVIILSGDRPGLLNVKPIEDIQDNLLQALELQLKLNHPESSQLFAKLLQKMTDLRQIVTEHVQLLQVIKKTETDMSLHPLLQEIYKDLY

C=CC(=O)OCC(CC)CCCC (configuration not stated)
active: [16] 100 µM
not listed: [20]
inactive: all other assays above

CN(C)C(=O)C(c1ccccc1)c1ccccc1
not listed: [9]
inactive: all other assays above

O=C(O)COc1ccccc1
not listed: [2] | [6] | [17]
inactive: all other assays above

BrCBr
not listed: [15] | [17] | [19]
inactive: all other assays above

COc1cc(OC)nc(Oc2cccc(Oc3nc(OC)cc(OC)n3)c2C(=O)O)n1
not listed: [7]
inactive: all other assays above

O=C1C=CC(=O)C=C1
active: [16] 57.4 µM
not listed: [3] | [5] | [10]
inactive: all other assays above

Nc1ccccc1
not listed: [15] | [19] | [20]
inactive: all other assays above

C=C(Cl)Cl
not listed: [2] | [10] | [11] | [15]
inactive: all other assays above

Oc1ccc(Cl)cc1
not listed: [2] | [9] | [19] | [20]
inactive: all other assays above

SCc1ccco1
active: [16] 71.2 µM | [19] 27.9 µM
inactive: all other assays above

O=P1(NCCCl)OCCCN1CCCl (configuration not stated)
not listed: [7] | [10] | [18] | [20]
inactive: all other assays above

CCC(Br)(CC)C(=O)NC(N)=O
not listed: [11] | [19]
inactive: all other assays above

CC1OC(C)OC(C)O1 (configuration not stated)
not listed: [5] | [9] | [10] | [20]
inactive: all other assays above

CC(C)C(=O)Cl
not listed: [6] | [7] | [17] | [19]
inactive: all other assays above

O=P(O)(Oc1ccccc1)Oc1ccccc1
not listed: [5]
inactive: all other assays above

C=CCc1ccc(OC(=O)Cc2ccccc2)c(OC)c1
active: [10] 27.5 µM | [15] 114 µM | [16] 11 µM | [19] 19 µM
inactive: all other assays above
